In paper PMC7862700, “An all-to-all approach to the identification of sequence-specific readers for epigenetic DNA modifications on cytosine”:

How the values were obtained:
Assay in all cases: DAPPL (digital affinity profiling via proximity ligation, sequencing); 10 mM Tris-HCl pH 7.5, 50 mM NaCl, 1 mM DTT, 4% glycerol, room temperature, 30 min; GST-TFs on glutathione beads, 16-mer random dsDNA library, 0.1% formaldehyde crosslink after washing; high values mean tight binding
Details in all cases: protein: recombinant; tags: N-terminal GST; dsDNA, one strand shown
ELF4 = ELF4 (Homo sapiens, UniProt Q99607 1-663)
How it was run: (§1)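 Binding signal is defined as a hexamer's read frequency for one factor over its frequency for the tag-only sample. To obtain reads, GST-fused human transcription factors were expressed in yeast, captured on glutathione beads, barcoded with DNA and pooled with that sample. Pools met 200 nmole of a 16-mer random double-stranded DNA library in Tris/NaCl/DTT/glycerol buffer for 30 min at room temperature before washing, 0.1% formaldehyde crosslinking, proximity ligation (BsaI/T4 ligase, 1 h, 37 °C), PCR and Illumina NextSeq500 sequencing.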

ETV2 = biological target: T1, ETV2 (Homo sapiens, UniProt O00321 1-342)
T1 sequence: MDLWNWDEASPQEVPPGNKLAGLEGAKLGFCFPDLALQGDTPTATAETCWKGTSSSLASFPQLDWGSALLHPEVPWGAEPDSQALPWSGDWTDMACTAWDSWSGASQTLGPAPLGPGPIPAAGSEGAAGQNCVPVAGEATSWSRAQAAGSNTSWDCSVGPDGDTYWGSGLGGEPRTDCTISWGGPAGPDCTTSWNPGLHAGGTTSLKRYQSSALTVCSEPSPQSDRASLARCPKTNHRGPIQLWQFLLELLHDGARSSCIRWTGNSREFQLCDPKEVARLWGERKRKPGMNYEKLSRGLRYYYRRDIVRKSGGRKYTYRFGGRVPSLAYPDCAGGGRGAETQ
How it was run: as §1

ELF3 = biological target: T2, ELF3 (Homo sapiens, UniProt P78545 1-371)
T2 sequence: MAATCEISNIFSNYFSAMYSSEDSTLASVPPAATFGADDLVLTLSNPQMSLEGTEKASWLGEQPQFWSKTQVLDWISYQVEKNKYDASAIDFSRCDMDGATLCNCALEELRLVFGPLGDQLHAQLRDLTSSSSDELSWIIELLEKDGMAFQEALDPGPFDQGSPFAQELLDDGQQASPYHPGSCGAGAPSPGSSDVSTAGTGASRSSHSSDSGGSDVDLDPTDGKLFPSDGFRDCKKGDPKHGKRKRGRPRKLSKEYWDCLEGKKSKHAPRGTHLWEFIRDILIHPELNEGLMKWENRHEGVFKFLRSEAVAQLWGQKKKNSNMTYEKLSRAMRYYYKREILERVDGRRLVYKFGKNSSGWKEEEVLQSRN
How it was run: as §1

ETV1 = ETV1 (Homo sapiens, UniProt P50549 1-477)
How it was run: as §1

ERF = biological target: T3, ERF (Homo sapiens, UniProt P50548 1-548)
T3 sequence: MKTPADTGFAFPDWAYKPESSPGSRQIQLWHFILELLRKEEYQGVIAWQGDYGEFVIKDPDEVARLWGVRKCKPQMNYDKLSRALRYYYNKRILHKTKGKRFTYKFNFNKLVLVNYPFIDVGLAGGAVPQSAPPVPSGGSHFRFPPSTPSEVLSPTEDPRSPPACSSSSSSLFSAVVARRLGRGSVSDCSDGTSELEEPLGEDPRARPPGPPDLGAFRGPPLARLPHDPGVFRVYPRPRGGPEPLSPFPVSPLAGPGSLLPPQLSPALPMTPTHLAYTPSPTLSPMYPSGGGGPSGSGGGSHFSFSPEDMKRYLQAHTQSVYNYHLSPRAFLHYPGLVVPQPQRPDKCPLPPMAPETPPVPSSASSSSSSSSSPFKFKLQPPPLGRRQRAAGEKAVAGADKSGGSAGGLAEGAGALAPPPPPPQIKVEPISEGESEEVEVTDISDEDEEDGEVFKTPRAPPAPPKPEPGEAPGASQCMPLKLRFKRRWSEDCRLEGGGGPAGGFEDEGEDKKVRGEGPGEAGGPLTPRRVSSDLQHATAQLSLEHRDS
How it was run: as §1

ETV3L = biological target: T4, ETV3L (Homo sapiens, UniProt Q6ZN32 1-361)
T4 sequence: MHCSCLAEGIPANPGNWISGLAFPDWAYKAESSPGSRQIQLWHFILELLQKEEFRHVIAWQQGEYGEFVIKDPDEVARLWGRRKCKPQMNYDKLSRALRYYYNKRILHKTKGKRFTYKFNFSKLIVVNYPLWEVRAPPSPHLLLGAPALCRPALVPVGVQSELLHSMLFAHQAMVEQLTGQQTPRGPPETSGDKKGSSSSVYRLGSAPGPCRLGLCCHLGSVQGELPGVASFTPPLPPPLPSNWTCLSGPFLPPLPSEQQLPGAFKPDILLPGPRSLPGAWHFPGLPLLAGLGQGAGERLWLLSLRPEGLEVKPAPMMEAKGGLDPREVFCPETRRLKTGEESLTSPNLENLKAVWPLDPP
How it was run: as §1

ETS2 = biological target: T5, ETS2 (Homo sapiens, UniProt P15036 1-469)
T5 sequence: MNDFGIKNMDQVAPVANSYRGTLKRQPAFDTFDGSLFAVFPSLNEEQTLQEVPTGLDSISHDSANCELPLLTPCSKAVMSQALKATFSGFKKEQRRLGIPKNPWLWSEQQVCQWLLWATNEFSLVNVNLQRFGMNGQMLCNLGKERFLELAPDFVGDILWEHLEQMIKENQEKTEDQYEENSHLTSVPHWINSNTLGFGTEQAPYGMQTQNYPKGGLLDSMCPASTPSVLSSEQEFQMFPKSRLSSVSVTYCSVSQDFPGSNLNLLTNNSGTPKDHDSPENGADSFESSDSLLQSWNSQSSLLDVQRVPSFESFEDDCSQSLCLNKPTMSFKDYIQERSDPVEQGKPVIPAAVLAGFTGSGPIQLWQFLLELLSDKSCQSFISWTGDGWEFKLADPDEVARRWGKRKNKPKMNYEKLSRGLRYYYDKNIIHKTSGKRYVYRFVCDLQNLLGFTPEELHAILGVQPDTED
How it was run: as §1

ETV7 = biological target: T6, ETV7 (Homo sapiens, UniProt Q9Y603 1-341)
T6 sequence: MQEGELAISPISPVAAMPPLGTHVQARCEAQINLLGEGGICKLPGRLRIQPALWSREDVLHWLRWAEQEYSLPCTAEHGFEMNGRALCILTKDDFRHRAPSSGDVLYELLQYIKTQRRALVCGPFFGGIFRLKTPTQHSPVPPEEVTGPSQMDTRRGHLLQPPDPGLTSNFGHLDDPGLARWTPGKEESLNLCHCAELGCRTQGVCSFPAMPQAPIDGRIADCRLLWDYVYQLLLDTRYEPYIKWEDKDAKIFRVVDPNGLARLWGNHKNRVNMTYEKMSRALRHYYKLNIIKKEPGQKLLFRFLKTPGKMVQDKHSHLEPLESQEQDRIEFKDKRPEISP
How it was run: as §1

ETV3 = biological target: T7, ETV3 (Homo sapiens, UniProt P41162-2 1-143)
T7 sequence: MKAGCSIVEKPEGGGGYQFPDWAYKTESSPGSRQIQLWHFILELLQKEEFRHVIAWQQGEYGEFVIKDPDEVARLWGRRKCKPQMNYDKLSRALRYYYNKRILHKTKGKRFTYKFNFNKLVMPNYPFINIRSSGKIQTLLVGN
How it was run: as §1

ETV6 = ETV6 (Homo sapiens, UniProt P41212 1-452)
How it was run: as §1

ETV6, sequence (P41212 whole entry): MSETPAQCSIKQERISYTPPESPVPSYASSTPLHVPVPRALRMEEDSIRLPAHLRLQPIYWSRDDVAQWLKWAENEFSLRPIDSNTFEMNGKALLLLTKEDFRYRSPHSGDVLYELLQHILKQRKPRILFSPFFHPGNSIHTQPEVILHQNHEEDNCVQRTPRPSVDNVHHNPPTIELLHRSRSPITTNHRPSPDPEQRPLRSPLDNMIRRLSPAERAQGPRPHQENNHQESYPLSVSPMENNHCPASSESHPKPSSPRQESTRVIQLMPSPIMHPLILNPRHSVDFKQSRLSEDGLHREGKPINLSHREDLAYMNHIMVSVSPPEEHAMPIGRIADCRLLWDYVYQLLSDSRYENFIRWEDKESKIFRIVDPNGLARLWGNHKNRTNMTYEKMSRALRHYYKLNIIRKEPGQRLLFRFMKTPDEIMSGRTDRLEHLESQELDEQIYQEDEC
ELF4, sequence (Q99607 whole entry, the tested form may be a part): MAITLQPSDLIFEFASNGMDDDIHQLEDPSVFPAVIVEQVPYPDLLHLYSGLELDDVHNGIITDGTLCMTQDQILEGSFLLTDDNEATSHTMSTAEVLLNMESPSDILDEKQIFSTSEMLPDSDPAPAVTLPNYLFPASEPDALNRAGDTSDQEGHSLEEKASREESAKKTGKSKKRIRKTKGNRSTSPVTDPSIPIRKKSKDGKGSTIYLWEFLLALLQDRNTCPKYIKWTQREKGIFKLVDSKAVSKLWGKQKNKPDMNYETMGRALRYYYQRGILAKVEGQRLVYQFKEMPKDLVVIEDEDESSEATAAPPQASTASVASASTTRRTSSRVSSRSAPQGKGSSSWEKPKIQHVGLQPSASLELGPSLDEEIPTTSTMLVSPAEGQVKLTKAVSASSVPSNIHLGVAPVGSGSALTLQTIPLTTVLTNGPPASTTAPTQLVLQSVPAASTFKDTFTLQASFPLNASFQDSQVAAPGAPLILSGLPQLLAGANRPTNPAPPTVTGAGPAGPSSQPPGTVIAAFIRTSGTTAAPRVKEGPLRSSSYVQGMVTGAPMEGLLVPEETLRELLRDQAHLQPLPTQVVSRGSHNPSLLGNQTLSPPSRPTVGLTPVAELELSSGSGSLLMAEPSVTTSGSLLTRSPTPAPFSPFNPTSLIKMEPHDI
ETV1, sequence (P50549 whole entry): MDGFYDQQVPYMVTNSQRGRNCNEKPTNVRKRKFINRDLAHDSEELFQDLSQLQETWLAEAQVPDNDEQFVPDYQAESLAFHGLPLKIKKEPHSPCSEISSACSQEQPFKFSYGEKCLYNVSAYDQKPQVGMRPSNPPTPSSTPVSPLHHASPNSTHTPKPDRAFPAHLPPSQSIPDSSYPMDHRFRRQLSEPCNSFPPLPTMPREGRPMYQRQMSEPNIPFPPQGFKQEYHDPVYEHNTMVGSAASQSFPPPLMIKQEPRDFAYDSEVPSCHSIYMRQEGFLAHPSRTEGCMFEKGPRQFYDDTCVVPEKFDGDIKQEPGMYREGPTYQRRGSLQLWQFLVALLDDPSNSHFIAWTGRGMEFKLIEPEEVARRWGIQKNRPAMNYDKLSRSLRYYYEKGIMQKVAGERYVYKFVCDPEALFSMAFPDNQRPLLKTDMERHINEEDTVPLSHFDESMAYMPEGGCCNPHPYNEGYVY

With CATTGT the binding signal (ELF4) was 1.14 fold enrichment (6-mer frequency, TF over GST control), the binding signal (ETV2) was 1.11 fold enrichment (6-mer frequency, TF over GST control) and the binding signal (ELF3) was 1.02 fold enrichment (6-mer frequency, TF over GST control). For the same sequence, the binding signal (ETV1) was 1.14 fold enrichment (6-mer frequency, TF over GST control), the binding signal (ERF) was 1.12 fold enrichment (6-mer frequency, TF over GST control) and the binding signal (ETV3L) was 1.19 fold enrichment (6-mer frequency, TF over GST control). The binding signal (ETS2) was 1.07 fold enrichment (6-mer frequency, TF over GST control), the binding signal (ETV7) was 1.11 fold enrichment (6-mer frequency, TF over GST control) and the binding signal (ETV3) was 1.16 fold enrichment (6-mer frequency, TF over GST control). For the same sequence, the binding signal (ETV6) was 1.15 fold enrichment (6-mer frequency, TF over GST control).
